Most compounds without a hit are left out; they make up all but 5.6% or so of the library.
PHOSPHO1 block: blocks human PHOSPHO1 phosphatase activity | AID 1565 | 290,000 compounds, 1.1% hits | Q8TCT1 | recombinant PHOSPHO1, absorbance phosphatase assay | inhibition, % at 13.3 µM; in the data active = inhibition above about 60%
Target sequence (Q8TCT1 whole entry, looked up): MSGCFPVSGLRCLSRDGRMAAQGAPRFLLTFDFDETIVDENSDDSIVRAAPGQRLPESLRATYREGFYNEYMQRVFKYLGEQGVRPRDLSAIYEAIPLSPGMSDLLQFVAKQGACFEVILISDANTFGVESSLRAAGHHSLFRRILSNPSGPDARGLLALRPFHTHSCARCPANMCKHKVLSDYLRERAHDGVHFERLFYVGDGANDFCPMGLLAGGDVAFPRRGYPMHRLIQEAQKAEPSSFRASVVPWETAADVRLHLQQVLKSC
Cardio protect: myocardial damage modulation in H9c2 cells; H9c2 cardiomyocytes, H2O2 injury protection, ATPLite, 2 h; protection from H2O2 cell death, % at 20 µM; 360,000 compounds, 0.63% hits; AID 588492;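 active = compounds giving at least 50% protection of heart cells from peroxide-induced death in the single-dose screen, raw or plate-pattern-corrected value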;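 also: 0% = DMSO wells with peroxide and 100% = DMSO wells without peroxide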
PfGluPho inh: PfG6PD (Plasmodium falciparum) enzyme inhibition; PfGluPho enzyme, NADPH resazurin-diaphorase fluorescence; inhibition, % at 20 µM; 350,000 compounds, 0.78% hits; AID 504690;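 active = inhibition reaching at least a set limit at 20 µM in the primary screen, cut at about 59% in these data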;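 also: 0% = DMSO wells with substrate and 100% = DMSO wells lacking glucose-6-phosphate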
PfM18AAP inh: blocks P. falciparum M18 aspartyl aminopeptidase; recombinant PfM18AAP, H-Glu-NHMec fluorogenic cleavage; inhibition, % at 7.35 µM; 290,000 compounds, 1.2% hits; AID 1822;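 active = inhibition above the campaign mean inhibition over all tested compounds plus 3 SD, cut at about 28% in these data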;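 also: 0% = plate median of test compound wells and 100% = 2 mM ZnCl2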
ALR H2O2 inh: inhibitors of human sulfhydryl oxidase ALR; AID 485317; 290,000 compounds, 3.8% hits; P55789; inhibition, % (test concentration not listed); purified ALR, DTT oxidation, H2O2 HRP-luminol luminescence;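 active = mean replicate inhibition above about 79%, with every replicate also reaching it, limit read from the data; inconclusive = only one of the two criteria met; inactive = mean below limit and not every replicate reaching it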
Target sequence (P55789 whole entry, looked up): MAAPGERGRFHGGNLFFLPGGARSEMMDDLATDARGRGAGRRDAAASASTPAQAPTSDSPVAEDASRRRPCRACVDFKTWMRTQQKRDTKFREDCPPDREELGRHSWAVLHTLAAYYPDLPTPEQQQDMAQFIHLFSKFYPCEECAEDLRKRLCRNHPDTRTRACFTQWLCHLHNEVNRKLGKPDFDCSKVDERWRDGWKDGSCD
Numbers without * were called inactive; ? = inconclusive; . = not tested or not shown.

SMILES	PHOSPHO1 block	Cardio protect	PfGluPho inh	PfM18AAP inh	ALR H2O2 inh
Cc1ccc(NC(=O)CCNS(=O)(=O)c2ccc3c(c2)CCC(=O)N3)cc1F	70*	3	-5	0	-3
Cc1c(C)n(CC(O)CNc2ccccc2)c2ccccc12 (stereo not given)	32	-2	25	12	98*
Cc1ccc2nc(SCC(=O)c3c(N)n(C)c(=O)n(C)c3=O)[nH]c2c1	-114	-2	12	-6	6
CC(C)NC(=O)c1nn2c(C(F)(F)F)cc(-c3ccco3)nc2c1Cl	3	7	-13	0	86*
COC(=O)c1cc(-c2ccc(C)cc2)n[nH]1	48	-1	22	7	-2
COc1ccc([N+](=O)[O-])c(OC)c1C(=O)NC(=O)Nc1nc(C)cc(C)n1	-2	6	30	-3	-5
c1cc2c(cc1Nc1nc(-c3ccc4c(c3)OCO4)cs1)OCCO2	27	0	24	4	-7
CC(C)c1ccc(S(=O)(=O)N2CCN(CCC(=O)Nc3ccc(N(C)C)cc3)CC2)cc1	83*	-8	9	-1	.
CC(C)c1ccc(NC2CCCN(C(=O)c3ccc4nccnc4c3)C2)cc1 (stereo not given)	15	-6	-10	4	50
Nc1ccc2nc(-c3cccc(-c4nc5ccc(N)cc5[nH]4)n3)[nH]c2c1	37	42	27	9	99*
CCOc1ccc(NCc2cccn2-c2nnc(N3CCC(C(=O)NCCCN4CCCCC4)CC3)s2)cc1	48	2	14	7	99*
O=C(CSc1nn(-c2ccc(F)cc2)c(=S)s1)NC(=O)NCc1ccco1	83*	-7	13	6	3
CCCC(=O)N1CCN(c2ccc(NC(=O)c3cc4ccccc4o3)cc2Cl)CC1	13	0	98*	0	48
CO/N=C/NC(=O)c1ccc([N+](=O)[O-])c(CS(=O)(=O)c2ccc(Cl)cc2)c1	14	2	-8	3	100*
CCc1ccc(NC(=O)CSc2nnnn2-c2cccnc2)cc1	.	3	-13	10	-10
O=C(CN1CCOc2ccccc21)NC1CCCCCCC1	.	-18	26	3	99*
O=C(O)CCn1cc(/C=C/C(=O)c2ccc(Cl)cc2)c(-c2ccc(Br)cc2)n1	-7	2	-25	7	98*
O=C(O)[C@H]1CCCN1C(=O)c1ccccc1N1C(=O)[C@@H]2Cc3c([nH]c4ccccc34)C(c3cccc(Cl)c3)N2C1=O (stereo not given in full)	18	0	0	-1	.
CC(C)C1CC(CCNCc2ccc(N(C)C)cc2)(c2ccccc2)CCO1 (stereo not given)	-6	-8	17	-8	5
Cc1cc(N2CCOCC2)n2ncc(-c3ccc(Cl)cc3)c2n1	29	-10	9	3	-2
O=C(O)c1cccc(-n2sc3ccccc3c2=O)c1	.	78*	114*	.	57
Cc1ccc(NCc2ccccc2F)cc1	2	-12	4	-12	.
COc1ccc(-c2csc(=NCCO)n2-c2ccccc2)cc1	15	-13	13	5	99*
O=C(NCc1ccc2c(c1)OCO2)c1nc(S(=O)(=O)Cc2ccccc2)ncc1Cl	29	-19	15	-22	99*
CC1CCCC(NC(=O)c2cccs2)C1C (stereo not given)	.	7	3	.	0
SMILES	PHOSPHO1 block	Cardio protect	PfGluPho inh	PfM18AAP inh	ALR H2O2 inh
Cc1ccc(C)c(S(=O)(=O)N/N=C/c2ccc(F)cc2)c1	-22	-1	1	-1	12
Clc1ccccc1-c1nnc2sc(-c3ccc(Br)o3)nn12	80*	-2	0	2	-6
COc1ccc(-c2nc3ccccn3c2/N=C/c2ccc(OC)c(OC)c2)cc1O	-12	11	0	-2	.
Cc1ccccc1CSc1nc2ccccc2c(=O)[nH]1	3	32	-4	2	-6
O=C(CC1SC(=O)N(c2ccccc2)C1=O)Nc1ccccc1 (stereo not given)	29	10	17	3	98*
Cc1oc(-c2ccccc2F)nc1CS(=O)CC(=O)NC1CCCCC1 (stereo not given)	28	6	2	-2	98*
CCN(CC(=O)Nc1c(F)cccc1F)C(=O)Cn1[nH]c(=O)c2ccccc2c1=O	.	84*	11	.	.
COc1ccc(NC2=C(C(C)=O)C(c3ccc(N(C)C)cc3)C(C(C)=O)C(C)(O)C2)cc1 (stereo not given)	9	-4	8	11	91*
COc1ccccc1CNCCS(=O)(=O)NN1CCOCC1	.	1	24	.	.
O=C(Nc1cccc(-c2cnc3ccccc3n2)c1)c1cccc(NC(=O)c2ccco2)c1	23	61*	8	-4	2
COc1cccc(/C=N/n2c(-c3cc(C)[nH]n3)n[nH]c2=S)c1O	-19	4	3	0	98*
CC(C)CNc1c(N)c(=O)oc2ccccc12	30	3	-14	19	99*
COc1ccccc1C1CCN(c2cc(O)ccc2[N+](=O)[O-])CC1	30	-7	-16	12	-6
CNC(=O)c1[nH]cnc1C(=O)NCC(=O)OCc1ccccc1	-7	18	0	6	.
CC1(C2CCC3C4CCC5CC6(CCC5(C)C4C(=O)CC32C)OCCO6)OCCO1 (stereo not given)	.	-3	-9	.	.
COc1ccc(Cl)cc1NCCC(O)c1ccc(F)cc1 (stereo not given)	6	-7	30	22	99*
CSc1ncc(C(=O)O)n1-c1ccc(F)cc1	-3	-1	-18	-4	-2
Cc1cc(C)n2nc(C(=O)N3CCN(c4ccc([N+](=O)[O-])cc4)CC3)nc2n1	19	-4	-6	6	97*
CCCNC(=O)C1(C)CCCN(C(=O)c2cc(C)nn2C(C)(C)C)C1 (stereo not given)	.	-2	.	.	.
O=c1oc2ccccc2cc1NCc1ccccc1O	-14	-46	-13	5	96*
Cc1ccc(NC(=O)C2CCN(S(=O)(=O)c3ccc4c(c3)CC(C)N4C(=O)C3CCC3)CC2)nc1 (stereo not given)	75*	-4	-5	10	-4
O=c1[nH]c2cc(O)ccc2c2ccccc12	.	57*	.	.	.
N#CC1=C2SCC(O)(c3ccccc3)N2C(=O)CC1c1ccccc1 (stereo not given)	15	-21	8	0	-5
N#Cc1c2n(c(=S)n(-c3ccc(F)cc3)c1=O)CCCCC2	38	1	-1	-10	-6
CC1Cc2nc(SCC(=O)c3ccccc3)n(Cc3ccccc3)c(=O)c2S1 (stereo not given)	22	8	14	6	50
NC(=O)c1cc(N)ccc1N1CCCCC1	6	3	-10	8	99*
S=c1[nH]nc(-c2cccc3ccccc23)n1-c1cccnc1	-7	8	19	19	91*
Cc1cc(OC(=O)CNC(=O)OC(C)(C)C)c2c(C)cc(=O)oc2c1	5	3	3	-2	91*
CCOC(=O)NC(=O)CSc1ccc(S(=O)(=O)N(C)C2CCCCC2)cn1	.	1	-1	.	.
NC(=O)C1CCN(C(=O)CCC(=O)c2ccc(Br)cc2)CC1	33	7	1	-17	-8

Compound activity: PubChem, several laboratories
